The results in this text go back to PubChem BioAssay (NCATS).

Structures are written as SMILES. Results filed as inconclusive are left out. Calls of active or inactive are those of the source. Calls follow the shape of the dose curve; as a rule, active = well fitted curve in the direction sought with a large enough effect; inconclusive = small, poorly fitted or top-dose-only effect, or another doubt; inactive = no such curve, though single readings can be large; an effect the other way counts as inactive or inconclusive.

The nature of assay [1]: qHTS Screen of the MIPE 4.0 Collection Against Ewings Sarcoma (TC71) (AID 1259253). Also: nearly all actives have a fitted effect of over 40% in size. Also: potency is read from the fitted curve at half-maximal effect. Summed up: (§1)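 Dose series incubated 48 h with cells in RPMI plus 5% FBS, glutamine and penicillin/streptomycin; cell viability then quantified via CellTiter-Glo.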
Background: Quantitative high-throughput screening tests each substance at several concentrations.

Assay [2] can be described thus: qHTS Screen of the MIPE 4.0 Collection Against Ewings Sarcoma (EW8) (AID 1259255). Also: nearly all actives have a fitted effect of over 35% in size. Also: potency is read from the fitted curve at half-maximal effect. In a few lines:
as §1

The nature of assay [3]: qHTS Screen of the MIPE 4.0 Collection Against Ewings Sarcoma (TC32) (AID 1259256). Also: nearly all actives have a fitted effect of over 45% in size. Also: potency is read from the fitted curve at half-maximal effect. In a few lines: as §1
A short description of assay [4]: Identifying Small Molecule Inhibitors of Pancreatic Cancer Stem Cells (A2780, Spheroid) (AID 1259357).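 Also: spheroids pre-formed over 14 days in stem cell medium on hydrogel; compound exposure lasted 48 h before the ATP luminescence read.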 To be noted: Potency: A2780 spheroid viability. Summed up:
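Pre-formed 14-day tumor spheroids or adherent cells dosed and incubated 48 h, 37C, 5% CO2. Viability assessed by CellTiter-Glo.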

The nature of assay [5]: Identifying Small Molecule Inhibitors of Pancreatic Cancer Stem Cells (SN12C, Adherent) (AID 1259358).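 Also: cell survival measured after 48 h of compound exposure.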 In a few lines:
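Endpoint: ATP-based luminescence, 48 h drug exposure. Bortezomib at 9.2 uM final as full-kill control; DMSO vehicle as negative control; activity normalized between vehicle and cell-free wells.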

Assay [6] can be described thus: P-glycoprotein substrates identified in KB-3-1 adenocarcinoma cell line, qHTS therapeutic library screen (AID 1346986). Also: nearly all actives have a fitted effect of over 60% in size. In a few lines: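 KB-3-1 parental and colchicine-selected P-gp-overexpressing KB-8-5-11 cells (colchicine omitted during assay), 500 cells/well, dosed in dose-response for 72 h at 37 °C; CellTiter-Glo luminescence. Cytotoxic: curve class -1.1 to -2.4, max response >50%, AC50 < 10 uM.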

The nature of assay [7]: qHTS assay to identify small molecule inhibitors of chordoma cells - UCH-2 (AID 1259356). Also: series mostly up to about 46 µM.

Take `COc1cc2ncn(-c3cc(OCc4ccccc4S(C)(=O)=O)c(C#N)s3)c2cc1OC`: the Potency in assay [1] was 3.32 µM (active). Further, the Potency result in assay [2] is “inactive”.
As to `N#CC(c1ccnc(NCCc2cccnc2)n1)c1nc2ccccc2s1` (stereo unspecified), the Potency in assay [1] is 16.6 µM (active); in assay [2], 14.8 µM (active).
Regarding `CCOC(=O)c1c(CSc2ccccc2)n(C)c2cc(Br)c(O)c(CN(C)C)c12`, the results for the Potency in assay [1], in assay [2] and in assay [3] were 16.6 µM (active), 20.9 µM (active) and 13.2 µM (active), respectively.
Regarding `CN(C(Cc1ccc(OS(=O)(=O)c2cccc3cnccc23)cc1)C(=O)N1CCN(c2ccccc2)CC1)S(=O)(=O)c1cccc2cnccc12` (stereo unspecified), the figures for the Potency in assay [1], in assay [2] and in assay [3] were 18.7 µM (active), 14.8 µM (active) and 16.6 µM (active), respectively.
Taken in the same sequence, the figures for `CNC(=O)[C@H](Cc1ccccc1)NC(=O)[C@H](CC(C)C)[C@H](CSc1cccs1)C(=O)NO` were 5.9 µM (active), “inactive” and “inactive”.
Consider `C=C1c2cccc(O)c2C(O)=C2C(=O)[C@@]3(O)C(O)=C(C(N)=O)C(=O)[C@@H](N(C)C)[C@@H]3[C@@H](O)[C@H]12`, for which the Potency was 20.9 µM (active) in assay [1] and 23.5 µM (active) in assay [2].
Regarding `Cc1nc(C(=O)NCC(=O)O)c(O)c2ccc(Oc3ccccc3)cc12`, the Potency entry in assay [1], in assay [2] and in assay [3] was “inactive” throughout.
Regarding `CCC(=C(CC)c1ccc(O)cc1)c1ccc(O)cc1`, the Potency in assay [1] and in assay [2] was 26.4 µM (active) throughout.
Regarding `CC1(C)C(N(O)C(=O)Nc2ccc(Cl)cc2)N(c2ccc(Cl)cc2)C(=O)N1CC(=O)NN=CC=Cc1ccc([N+](=O)[O-])o1` (stereo unspecified), the Potency is 18.7 µM (active) in assay [1], 14.8 µM (active) in assay [2] and 18.7 µM (active) in assay [3].
Take `CN1CCN(c2ncc(-c3cc(Cl)cc(Cl)c3Cl)c(N)n2)CC1`: in assay [1], the Potency was 16.6 µM (active). The Potency result in assay [2] and in assay [3] was “inactive” throughout.
As to `CCN1CCC(n2cc(CNc3cc(Cl)c4ncc(C#N)c(Nc5ccc(F)c(Cl)c5)c4c3)nn2)CC1`, the Potency was 18.7 µM (active) in assay [1], 20.9 µM (active) in assay [2] and 18.7 µM (active) in assay [3].
For `NC(=O)c1nnn(Cc2cc(Cl)c(C(=O)c3ccc(Cl)cc3)c(Cl)c2)c1N`, the figures for the Potency in assay [1], in assay [2] and in assay [3] were 18.7 µM (active), 26.4 µM (active) and 20.9 µM (active), respectively.
On to `O=c1[nH]nc(OCCCc2ccc(Cl)cc2)c(NCc2cccnc2)c1Br`, for which the values for the Potency in assay [1] and in assay [2] were 16.6 µM (active) and 13.2 µM (active), respectively.
As to `OC1CCC(Nc2ncc3nc(Nc4c(F)cc(F)cc4F)n([C@@H]4CCOC4)c3n2)CC1` (stereo partly specified), the results for the Potency in assay [1] and in assay [2] were 10.5 µM (active) and 9.35 µM (active), respectively.
`N#CC1(c2cccc(C(=O)Nc3cc(Oc4ccc5nc(NC(=O)C6CC6)sc5n4)ccc3F)c2Cl)CC1`: the Potency in assay [1] was 16.6 µM (active); in assay [2], 20.9 µM (active).
Taken in the same sequence, the figures for `O=C1CCCC(=O)C1C(=O)c1ccc(C(F)(F)F)cc1[N+](=O)[O-]` were 23.5 µM (active) and “inactive”.
For `CNC1[C@H](O)C(O[C@@H]2C(O)C(O[C@H]3O[C@H]([C@@H](C)NC)CC[C@H]3N)[C@@H](N)C[C@H]2N)OC[C@]1(C)O` (stereo partly specified), the Potency result in assay [1], in assay [2] and in assay [3] was “inactive” each time.
For `O=C(O)C1=CC(O)C(O)[C@H](O)C1` (stereo partly specified), the Potency result in assay [1], in assay [2] and in assay [3] was “inactive” throughout.
In the case of `CON(C)C(=O)N1N=C(c2cc(F)ccc2F)S[C@]1(CCCN)c1ccccc1`, the Potency entry in assay [1], in assay [2] and in assay [3] was “inactive” throughout.
As to `CN1CCc2c(n(Cc3ccc(C(=O)NO)cc3)c3ccccc23)C1`, the Potency in assay [1] was 18.7 µM (active); in assay [2], 16.6 µM (active); in assay [3], 13.2 µM (active).
The like results for `C[C@@H]1O[C@@H](O[C@H]2CC[C@@]3(C)[C@H](CC[C@@H]4[C@H]3C[C@@H](O)[C@]3(C)[C@@H](C5=CC(=O)OC5)CC[C@]43O)C2)C[C@H](O)[C@@H]1O[C@H]1C[C@H](O)[C@H](O[C@H]2C[C@H](O)[C@@H](O)[C@@H](C)O2)[C@H](C)O1` (stereo in doubt) were, in that order, 0.241 µM (active), 0.215 µM (active) and 0.241 µM (active).
With `Cc1ccc(NC(=O)c2ccc(CN3CCN(C)CC3)cc2)cc1Nc1nc(-c2cccnc2)cs1`, the Potency in assay [1] was 23.5 µM (active); in assay [2], 23.5 µM (active); in assay [3] it was 26.4 µM (active). Also, the Potency entry in assay [4], in assay [5] and in assay [6] was “inactive” each time.
As to `C[C@@H]1[C@H](C)CC[C@]2(C(=O)O)CC[C@]3(C)C(=CC[C@@H]4[C@@]5(C)CC[C@H](O)C(C)(C)[C@H]5CC[C@]43C)[C@@H]12`, the Potency is 1.71 µM (active) in assay [1], 5.4 µM (active) in assay [2] and 1.52 µM (active) in assay [3].
As for `COc1cc([C@H]2Oc3cc([C@H]4Oc5cc(O)cc(O)c5C(=O)[C@H]4O)ccc3O[C@H]2CO)ccc1O`, the Potency in assay [1] is 14.8 µM (active); in assay [2] it was 9.35 µM (active); in assay [3] it was 16.6 µM (active).
On to `COc1c(C)c2c(c(O)c1CC=C(C)CCC(=O)OCCN1CCOCC1)C(=O)OC2`, for which the Potency in assay [1] was 1.48 µM (active); in assay [2], 1.05 µM (active); in assay [3], 1.32 µM (active). In addition, in assay [7], the compound was called inactive.
